Apoferritin bind – candidate novel general anesthetic via apoferritin binding | P02791 | apoferritin/1-aminoanthracene competitive binding, fluorescence | Potency, µM (titrated, usually from 77.5 µM), inactives show top-dose activity change, negative = displacement, actives largely listed as inhibitors | hit rate 0.074% among 350,000; note: potency is the fitted concentration of half-maximal effect; % is set by controls: 0 for no effect and ±100 for the full control effect; nearly all actives have a fitted effect of over 20% in size
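Apoferritin-based anesthetic binding model; compound displacement of fluorescent 1-AMA measured as endpoint fluorescence after 10 minutes at room temperature, scaled to free-ligand and complex controls.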
Glioma ERSR ind – inducers of ER stress response in human glioma cells | U87-MG GRP78 promoter luciferase reporter, 16 h | Potency, µM, inactives show at the highest dose activation, usual class: activators | hit rate 0.02% among 420,000 | AID 602332; note: potency is the fitted concentration of half-maximal effect; series mostly up to about 76 µM; % of control where 0% means no effect; nearly all actives have a fitted effect of over 35% in size
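Stably transfected U87-MG glioma cells carrying a GRP78-based luciferase sensor; 16 h compound incubation. Luminescence end-point read 10 min after Bright-Glo addition at room temperature.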
a7 integrin act – integrin-mediated muscular dystrophy alleviation activation | alpha7betagal myoblasts, beta-gal FDG fluorescence, 48 h | Potency, µM (highest dose often 38.3 µM), without a hit: at the top dose activation, most hits filed as activators | hit rate 0.064% among 350,000 | AID 624291;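 note: potency is the fitted concentration of half-maximal effect; 100% = response of the positive control SU9516; nearly all actives have a fitted effect of over 60% in size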
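alpha7betagal+/- myoblasts (passage 13, 250/well) treated 48 h at 37C with compounds at 1:260 dilution of DMSO stock. Lysed, then beta-galactosidase activity read as FDG fluorescence (ex 480/em 540) after 30 min, with pre-read for autofluorescence.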
ClpP mod – qHTS Assay for Activators of ClpP; Potency, µM (doses to about 57.5 µM), for inactives: top-dose activity change, negative = active; ATP-dependent Clp protease proteolytic subunit (Bacillus subtilis (strain 168)), P80244; hit rate 1.9% among 340,000; purified B. subtilis ClpP, FRET peptide cleavage, 20 min; active = well fitted falling curve with a large enough effect; inconclusive = small, poorly fitted or top-dose-only effect; inactive = no such curve, though single readings can be large or run the other way; note: potency is the fitted concentration of half-maximal effect; the source files actives as falling curves though it sought activators and does not explain the sign; nearly all actives have a fitted effect of over 65% in size
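Purified B. subtilis ClpP, 10 microg/mL final in Tris/HCl pH8 with KCl, BSA, glycerol and Tween-20, cleaved an Abz/nitrotyrosine-quenched decapeptide. Fluorescence (ex 320, em 430) was read at 0 and 20 min at room temperature. Delta was normalized to 5.8 microM ADEP and DMSO/no-enzyme controls.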
CBFb-RUNX1 inh – blocks binding between human CBF-beta and RUNX1 | AID 1477 | 230,000 tested, under 10 active | AlphaScreen CBFb-His/RUNX1-biotin binding, biochemical | Potency, µM (series often up to 59.8 µM), without a hit: at the highest dose activity, negative = inhibition, usual class: inhibitors; note: % of control where 0% means no effect
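Interaction loss through any mechanism counts as activity. Pre-formed complex of His-CBF-beta and biotin-RUNX1 (30 nM apiece) is incubated with compound 15 min, then with 50 ng nickel and 50 ng streptavidin beads for 90 min before AlphaScreen detection.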
N370S GC – N370S glucocerebrosidase modulation, Gaucher chaperone candidate. P04062. N370S GC spleen homogenate, 4MU-glucoside fluorescence. Potency, µM (top dose mostly 59.4 µM), without a hit: at the top dose activity change, negative = inhibition, usual class: inhibitors. hit rate 0.092% among 330,000. AID 2101;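 note: potency is the fitted concentration of half-maximal effect; 0% = full enzyme activity and -100% = no enzyme basal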
An asterisk follows results filed as active; i = inactive; ? = inconclusive; / = no result given; [ ] = another dose, or the depositor's remark. The entries come from a sample that favours hits as a whole. Unless noted, calls come from the whole dose curve; as a rule, active = well fitted curve in the direction sought with a large enough effect; inconclusive = small, poorly fitted or top-dose-only effect, or another doubt; inactive = no such curve, though single readings can be large; an effect the other way counts as inactive or inconclusive.

SMILES	Apoferritin bind	Glioma ERSR ind	a7 integrin act	ClpP mod	CBFb-RUNX1 inh	N370S GC
C/C(=N\NC(=O)c1c(Cl)c(C)nn1C)c1ccc(NC(=O)COc2ccc(Cl)cc2C)cc1	-15%	6%	-3%	25µM*	-2%	6%
CC(C)ON([C@@H](C(=O)NO)C(C)C)S(=O)(=O)c1ccc(-c2ccccc2)cc1	/	-3%	/	/	/	/
CN(Cc1ccccc1)C(=O)COC(=O)c1cc(-c2ccc(Cl)s2)nc2ccccc12	-16%	-2%	-8%	11µM*	?	18%
CCSc1nnc(C(C)NS(=O)(=O)c2cccc(Cl)c2C)n1C (stereo not drawn)	/	-7%	/	/	/	/
NC(=O)c1ccc(NC(=O)COC(=O)/C=C/c2cn(-c3ccccc3)nc2-c2cccnc2)cc1	4%	-4%	31%	28µM*	-13%	-3%
Cc1sc2nc3c4ccccc4c(NCc4ccco4)nn3c(=O)c2c1C	-7%	7%	-27%	25µM*	8%	11%
CCOc1ccc(N=C(C)Nc2ccc(OCC)cc2)cc1	/	-3%	/	/	/	/
CN(Cc1ccccc1)C(=O)c1c[nH]c2ccc(S(=O)(=O)N3CCOCC3)cc2c1=O	-2%	-4%	-23%	32µM*	0%	21%
CCCSCCCNC(=O)Cn1c(-c2cccs2)cc2ccccc21	7%	-1%	/	28µM*	/	/
O=C1/C(=C/c2ccccc2)CSc2sccc21	14µM*	0%	-2%	-3%	4%	15%
CCOC(=O)C1=C(C)NC(C)=C(C(=O)OCC)C1c1cccc(C)n1	25%	-4%	?	/	-3%	6%
c1cc2c(cc1Cc1cncc(Cc3ccc4c(c3)OCO4)c1)OCO2	/	-3%	/	0%	/	/
CC(=O)NC(Cc1ccc(F)cc1)C(=O)NC1CCN(C(=O)Nc2ccc(F)cc2)CC1 (stereo not drawn)	-1%	-4%	1%	/	/	1%
COCc1cc(C)nc(N2CCNCC2)c1C#N	-12%	-2%	-20%	16µM*	-1%	1%
CO[C@@H]1[C@@H](OC2OC(C)C(OC3CC(C)(O)C(O)C(C)O3)C(N(C)C)C2O)[C@@H](CC=O)C[C@@H](C)[C@@H](OC2CCC(N(C)C)C(C)O2)/C=C/C=C/C[C@@H](C)OC(=O)C[C@H]1OC(C)=O (stereo partly drawn)	/	-3%	/	/	/	/
CN(C)S(=O)(=O)Oc1ccc(Cl)cc1C(=O)Nc1cccc(C(F)(F)F)c1	-22%	-3%	-8%	0%	10%	3%
CC(C)c1nc(N2CCN(C(=O)c3ccco3)CC2)c(C#N)c2c1COC(C)(C)C2	-22%	-10%	-15%	/	/	?
O=S(=O)(Nc1cc(O)cc2cccnc12)c1ccc(Br)s1	-23%	/	/	/	?	-5%
Cn1c(=O)c2c(-c3ccccc3)n(-c3ccccc3O)cc2n(C)c1=O	-10%	1%	-12%	28µM*	1%	2%
COc1ccccc1CN1CCCC(n2cc(C(=O)N3CCCCC3)nn2)C1 (stereo not drawn)	/	-4%	/	/	/	/
O=C(O)c1cc(-c2ccc(Cl)s2)nc2ccccc12	6%	5%	8%	/	5%	22%
O=C(NCCc1ccccc1)c1cc(-c2ccccc2)nc2n[nH]c(-c3ccccc3)c12	1%	-5%	/	28µM*	/	/
COC(=O)c1ccc(C(=O)OC)c(NC(=O)COC(=O)C2CCCCC2)c1	-9%	-2%	-9%	?	2%	-11%
Cc1ccc(C)c(N(C)S(=O)(=O)c2ccc3[nH]cc(C(=O)NCCN4CCOCC4)c(=O)c3c2)c1	6%	-3%	-4%	18µM*	0%	3%
O=C(Cc1c(O)c2ccccc2[nH]c1=O)NCc1cccc(F)c1	-9%	-3%	-11%[7.66 µM]	28µM*	0%	0%
SMILES	Apoferritin bind	Glioma ERSR ind	a7 integrin act	ClpP mod	CBFb-RUNX1 inh	N370S GC
CN(C)C(=O)COc1ccccc1C(=O)OCC(=O)Nc1ccc(Oc2ccc(Br)cc2)cc1	/	0%	/	-5%	/	/
COc1cccc2cc(NC(=O)C3CCCCC3)c(=O)oc12	-6%	8%	9%	35µM*	2%	-11%
COc1ccc(CCn2c(=S)[nH]c(=O)c3cccnc32)cc1OC	/	/	/	-2%	/	/
COc1ccc2c(c1)-c1nc(-n3ncc(C(=O)N(C)CCO)c3C3CC3)ncc1CC2	/	2%	/	/	/	/
CCCCCOc1ccc(CSC(=N)N)cc1[N+](=O)[O-]	8.9µM*	-6%	-53%	-2%	5%	-21%
CC(=O)Nc1ccc(Nc2cc(C)nc3c(-c4ccc(Cl)cc4)c(C)nn23)cc1	27%	-10%	-19%	28µM*	3%	2%
O=C(NC1CCCC1)c1ccccc1-c1ccccc1	3%	-4%	18%	32µM*	4%	0%
CCNc1nc(NCc2ccc(F)cc2)c2cnn(C)c2n1	7%	/	/	?	/	/
CCc1[nH]c(=O)c(C#N)c2c1COC(C)(C)C2	-7%	0%	19%[7.66 µM]	25µM*	-3%	14%
COc1cc(N(C)C)ccc1/C=C/c1ccnc2ccccc12	/	-2%	/	-2%	/	/
COc1cccc(CNC(=O)c2cc3cccc4c3n2CC(C)S4)c1OC (stereo not drawn)	60%	-2%	/	35µM*	/	/
CCOc1cc2[nH]c(=S)n(CCCC(=O)NCc3ccco3)c(=O)c2cc1OCC	-7%	-3%	-34%	-5%	3%	2%
COc1ccc(-c2c(C#N)c(N)nc3c2CCc2ccccc2-3)cc1OC	299%	-3%	-4%	13µM*	21%	?
CC1CCC/C(=C\Nc2ccc3c(c2)OCO3)C1=O (stereo not drawn)	-15%	2%	0%	-1%	-13%	-4%
COc1cc2c(cc1NS(=O)(=O)N1CCCCC1)oc1ccccc12	7%	-1%	-16%	32µM*	18%	?
CCOc1ccc(CNC(=O)c2cnc3sc(N(CC)CC)nn3c2=O)cc1OC	7%	-1%	/	32µM*	/	/
Cc1cc(C)cc(N2C(N)=NC(N)=NC2c2ccccc2F)c1 (stereo not drawn)	-6%	-4%	-39%	1%	/	16µM*
COc1ccc(Cl)c(Cn2cnc3c(cnn3C(C)(C)C)c2=O)c1F	/	1%	/	/	/	/
CC(=O)c1cccc(NC(=O)c2ccc(NC(=O)CC3SC(N4CCCCC4)=NC3=O)cc2)c1 (stereo not drawn)	-17%	-3%	2%	22µM*	/	-8%
CC(=O)N1c2ccc3ccccc3c2C(C)CC12CCCCC2 (stereo not drawn)	-4%	-4%	12%	-8%	3%	9%
O=C(c1cnc(N2CCCCC2)c2ccccc12)N1CCN(c2ccc(Cl)cc2)CC1	184%	-6%	/	25µM*	/	/
CN(C)S(=O)(=O)Oc1ccccc1C(=O)Nc1ccc(F)cc1F	-5%	-3%	?	/	4%	0%
CN(c1ccccc1C(=O)Nc1ccc2c(c1)n(C)c(=O)n2C)S(C)(=O)=O	-3%	2%	36%	-2%	/	2%
CCc1ccc(N2CC(C(=O)N3CCN(c4ccccn4)CC3)CC2=O)cc1 (stereo not drawn)	/	-4%	-18%	28µM*	/	-1%
COc1ccc2cc3cc(C(=O)NCC4COc5ccccc5O4)oc3nc2c1 (stereo not drawn)	-7%	-4%	31%	35µM*	3%	9%
Cc1ccc(N=Nc2c(N)[nH]n3c(=O)cc(-c4ccccc4)nc23)cc1	-11%	-2%	-5%	28µM*	-13%	3%
